Source: PubChem BioAssay (several laboratories)
Shown are actives, neighbours in structure and some others; about 3.9% of the full set was active somewhere.
GDH-TPI counter – counter-screen for M. tuberculosis FBA inhibitors: GDH-TPI coupled enzymes. 360,000 compounds, 1.2% hits. GDH-TPI coupled enzyme counterscreen, NADH absorbance. inhibition, % at 4.8 µM;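 further: 0% = DMSO wells and 100% = wells lacking the enzyme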
FBA Mtb inh – inhibits M. tuberculosis FBA enzyme; 360,000 compounds, 2.3% hits; purified M. tuberculosis FBA, fluorescence read-out; inhibition, % at 1 µM; P9WQA3; in the data active means inhibition above about 27%;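 further: 0% = vehicle and 100% = reference inhibitor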
Target sequence (P9WQA3 whole entry, looked up): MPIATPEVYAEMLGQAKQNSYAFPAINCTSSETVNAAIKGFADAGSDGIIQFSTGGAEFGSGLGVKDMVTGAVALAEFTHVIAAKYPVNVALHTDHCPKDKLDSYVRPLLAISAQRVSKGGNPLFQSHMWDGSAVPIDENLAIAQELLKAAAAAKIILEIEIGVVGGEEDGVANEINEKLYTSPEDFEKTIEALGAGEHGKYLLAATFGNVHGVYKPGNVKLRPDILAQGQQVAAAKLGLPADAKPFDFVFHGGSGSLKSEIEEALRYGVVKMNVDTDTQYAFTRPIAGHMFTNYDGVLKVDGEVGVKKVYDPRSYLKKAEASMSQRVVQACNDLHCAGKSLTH
CCHFV vOTU inh – blocks the CCHF virus ovarian tumor domain protease | CCHFV vOTU protease, Pep-AMC fluorescence | inhibition, % at 11.5 µM | 370,000 compounds, 0.55% hits | AID 651958; further: 0% = vehicle wells with enzyme and 100% = no enzyme wells
BH1578 lux ind – quorum light induction in luxS cqsA deficient V. cholerae; V. cholerae BH1578 lux reporter, luminescence, 6 h; activation, % at 18.7 µM; 350,000 compounds, 0.16% hits; AID 588436; in the data active means activation mostly above about 9.7%, no sharp cut-off
Numbers without * were called inactive; i = inactive; nt = no result shown; + = active, no number. Unless noted, no stated cut-off is given here; in the data, active means inhibition above about 30%; inactive means the rest.

SMILES	GDH-TPI counter	FBA Mtb inh	CCHFV vOTU inh	BH1578 lux ind
c1ccc(C[n+]2cccc(-c3ccccc3)c2)cc1	11	0	-14	0
CCC1(C)Cc2ccccc2-c2nc(NCCO)[nH]c(=O)c21 (centres undefined)	16	171*	-129	nt
CCOC(=O)c1ccc(-c2ccc3ncnc(NCc4csc(C)n4)c3c2)o1	37*	+	-318	0
CCCCn1c(N)c(C(=S)NC(=O)CC(C)C)c(=O)n(C)c1=O	21	-2	nt	0
CC(=O)Nn1cc2c(c1-c1ccccc1)c(=O)n(C)c(=O)n2C	-11	4	-4	i
Cc1cccc(Nc2ncc3c(n2)CC(c2ccco2)CC3=O)c1 (centres undefined)	26	0	10	-1
Cc1ccc(/C=C/C(=O)NCc2ccc(S(N)(=O)=O)cc2)o1	-5	1	4	0
CC1(C)Cc2c(cnn2-c2ccc(F)cc2)C(NC(=O)c2ccc(=O)oc2)C1 (centres undefined)	41*	-2	16	i
O=C(NCCCn1ccnc1)/C(=C\c1cccs1)NC(=O)c1cccs1	10	-1	-2	0
N#C/C(=N\Nc1c(Cl)cccc1Cl)C(=O)NN	32*	-12	7	i
COc1ccc2[nH]c(C(=O)NCc3ccccc3)c(C)c2c1	3	40*	-15	-1
CC(=O)Nc1ccc(NC(=O)CSc2nnc(-c3cc4ccccc4o3)n2C)cc1	8	1	-12	i
Oc1[nH]c2ccc(Br)cc2c1N=NC(=S)NCC1CCCO1 (centres undefined)	36*	-8	0	0
COC(=O)N/N=C/c1ccc(-c2cc(Cl)cc(Cl)c2)o1	46*	-5	14	0
COC(=O)C1=C(C)NC(=O)NC1c1ccccc1Cl (centres undefined)	1	0	2	-1
COC(=O)C1=CN(CCCN2CCCC2=O)C=C(C(=O)OC)C1c1ccccc1C(F)(F)F	22	123*	-181	0
CCCC(=O)NC1CCc2cc(OC)c(OC)c(OC)c2-c2ccc(OC)c(=O)cc21 (centres undefined)	28	4	23	-6
COc1cccc2cc(C(=O)NCC3CCCO3)c(=O)oc12 (centres undefined)	11	2	15	i
CCc1cc(=O)n2[nH]c(C)c(-c3ccccc3OC)c2n1	5	6	2	0
Cc1cc(OCC(=O)Nc2ccc(S(=O)(=O)N3CCN(C)CC3)cc2)ccc1Cl	1	141*	-2	0
COCCn1c(N)c(C#N)c2nc3ccccc3nc21	9	115*	-304	-8
COc1ccc(/C=C(\C#N)C(=O)Nc2cccnc2)cc1	32*	-2	-15	0
CC(C)(C)c1ccc(CSc2nnc(-c3ccccc3NC(=O)c3ccccc3)o2)cc1	1	0	2	0
COc1ccc2cc3cc(C(=O)N(C)C4CCCCC4)oc3nc2c1	39*	24	nt	0
CCc1ccc(C(=O)OCC(=O)NCCNC(=O)COC(=O)c2ccc(CC)cc2)cc1	12	2	0	0
SMILES	GDH-TPI counter	FBA Mtb inh	CCHFV vOTU inh	BH1578 lux ind
CC1=NN(c2ccccc2)C(=O)C1=Cc1ccccc1	1	-2	17	i
Cc1cc(-c2nc3ccccc3[nH]2)ccc1N	9	174*	-58	0
Clc1ccc2nc(CSc3nncn3-c3ccccc3)cn2c1	1	4	2	2
Nc1nnc(SCC(=O)Nc2ccc(Cl)c(C(=O)O)c2)s1	-2	1	15	i
Cc1cccn2c(=O)c3cc(C#N)c(=NC(=O)c4ccco4)n(Cc4ccco4)c3nc12	9	+	-42	0
Cc1ccc(C2=C(O)C(=O)C(c3ccc(C)cc3)=C(O)C2=O)cc1	8	1	9	-1
COc1ccc(-c2nc(C#N)c(N3CCCCC3)o2)cc1	6	+	-41	-1
C=CCn1c(N)c(C(=O)NCCC2=CCCCC2)sc1=S	35*	2	-13	-2
S=c1[nH]nc(-c2ccccc2)n1/N=C/c1ccc(-c2ccccc2Cl)o1	28	-5	1	0
CC(C)c1cccc(-c2ccc3c(c2)S(=O)(=O)c2cccc(C(=O)O)c2C3=O)c1	31*	-2	7	1
C[C@]12C(=O)N(c3cccc(F)c3)C(=O)N1[C@@H]1c3ccccc3OC[C@@H]1[C@H]2c1ccccc1	-1	-4	5	i
CCOC(=O)Nc1ccc2c(c1)N(C(=O)CCN1CCOCC1)c1ccccc1S2=O (centres undefined)	-2	2	0	0
COC(=O)c1ccc(COC(=O)CNC(=O)c2cccs2)cc1	4	5	-5	i
C=CCOc1ccc(C2OC34CCCCC3C(C#N)(C#N)C2(C#N)C(=N)O4)cc1 (centres undefined)	4	58*	nt	i
CCCCOc1ccc(NC(=O)c2cnc(C)cn2)cc1	6	4	-7	17*
